Our source for the inhibition values is PubChem BioAssay AID602123 (The Scripps Research Institute Molecular Screening Center, 2011).

Among all 360,000 compounds or so, about 1,500 (0.42%) were called active. No stated cut-off is given here; in the data, active means inhibition above about 13% (passing the limit was not always enough); inactive means the rest. The full list was thinned out, with actives kept by preference.

In the experiment the target is Lon protease (Escherichia coli (strain K12)) (UniProt P0A9M0). The experiment in a line: inhibitors of E. coli Lon protease, primary screen, biochemical, fluorescence polarization (AID 602123).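 Further: 0% = enzyme with probe and DMSO and 100% = no enzyme.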 As to conditions: purified E. coli Lon protease, at 7.94 µM, hits give high values. (In general: In fluorescence polarisation assays a small probe gives low polarisation when free and higher when bound to something large.)
Chain of Lon protease (Escherichia coli (strain K12)) (P0A9M0 whole entry, looked up): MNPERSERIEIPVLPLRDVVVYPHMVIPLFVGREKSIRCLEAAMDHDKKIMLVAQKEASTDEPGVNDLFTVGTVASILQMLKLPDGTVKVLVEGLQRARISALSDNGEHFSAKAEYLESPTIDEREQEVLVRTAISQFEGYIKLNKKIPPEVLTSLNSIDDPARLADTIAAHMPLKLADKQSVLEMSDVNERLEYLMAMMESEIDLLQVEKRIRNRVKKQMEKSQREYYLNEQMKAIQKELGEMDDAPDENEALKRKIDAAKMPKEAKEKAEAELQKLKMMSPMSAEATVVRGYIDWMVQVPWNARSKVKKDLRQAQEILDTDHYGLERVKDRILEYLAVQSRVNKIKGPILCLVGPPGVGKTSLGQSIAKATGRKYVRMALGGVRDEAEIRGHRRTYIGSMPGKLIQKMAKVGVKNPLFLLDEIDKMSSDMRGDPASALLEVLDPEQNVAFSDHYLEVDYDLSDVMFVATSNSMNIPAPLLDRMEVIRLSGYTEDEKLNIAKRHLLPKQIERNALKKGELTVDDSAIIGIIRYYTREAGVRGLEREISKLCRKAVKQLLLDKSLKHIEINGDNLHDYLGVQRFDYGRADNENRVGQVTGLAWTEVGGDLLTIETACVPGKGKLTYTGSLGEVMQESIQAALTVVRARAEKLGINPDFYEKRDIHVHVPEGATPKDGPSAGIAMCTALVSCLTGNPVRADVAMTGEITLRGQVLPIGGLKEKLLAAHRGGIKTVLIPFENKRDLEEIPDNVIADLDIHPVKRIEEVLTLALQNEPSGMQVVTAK
Take `COC(=O)c1cc(NC(=O)c2cc(C(C)(C)C)nn2Cc2cccc(C)c2)ccc1N1CCOCC1`: the inhibition was 7.4% (inactive). For the molecule `O=C(Nc1ccc(Br)cc1F)C1CC(=O)N(C2CCCCC2)C1` (configuration not stated), the inhibition is -9.6% (inactive). For `COc1ccc(-c2ocnc2C(=O)Nc2ccc3c(c2)CCC3)cc1`, the inhibition was 11.4% (inactive). For `CSc1ncccc1C(=O)NCC(c1ccco1)N1CCCCC1` (configuration not stated), the inhibition is 2.84% (inactive).

`COc1ccc(Cl)cc1-n1c(C)cc(C(=O)OCC(=O)N2CC(=O)Nc3ccccc32)c1C`: the inhibition was 7.08% (inactive).

For the molecule `COCCNC(=O)CN(Cc1ccco1)C(=O)CCC(=O)Nc1nccs1`, the inhibition was -1.88% (inactive). As to `CCCS(=O)(=O)N1CCC(C(=O)NCCCN(C)Cc2ccccc2)CC1`, the inhibition was -3.31% (inactive). Consider `CCn1c(=S)[nH]c2cc(S(=O)(=O)N3CCOCC3)ccc21`, for which the inhibition is 3.25% (inactive). For the molecule `CCN1CC=C2C(C#N)=C(N)C(C#N)(C#N)[C@H](c3ccoc3)[C@H]2C1`, the inhibition is 120% (active). Take `COc1ccc(CNCCCO)cc1OC`: the inhibition is 8.73% (inactive). Regarding `Cc1ccc(C(=O)O)c(NC=O)c1OCc1ccccc1`, the inhibition was -0.93% (inactive). As to `O=C(COC(=O)c1c2c(nc3ccccc13)CCCC2)c1ccc(Br)s1`, the inhibition was -4.86% (inactive).

Turning to `CC(C)c1nc2sc3c(c2c(=O)n1N)CC(C)(C)OC3`, the inhibition is -4.29% (inactive). As for `Cc1ccc2nc(-c3ccco3)c(Cc3cccc(Cl)c3)n2c1`, the figure is -7.22% (inactive); as for `Cc1cc(Br)cn2c(Cc3ccsc3)c(-c3ccc(C#N)cc3)nc12`, 50.3% (active); as for `CN(C(=O)COC(=O)Cn1cnc2c1c(=O)n(C)c(=O)n2C)C1(C#N)CCCCC1`, -2.86% (inactive). For the molecule `COC(=O)C[n+]1cccc2ccccc21`, the inhibition was 99.9% (active).

`Cc1cnc(CN(C)C(=O)C2CCC(=O)N(CCc3cccc(F)c3)C2)[nH]1` (configuration not stated): the inhibition was 0.28% (inactive).

Turning to `C=CCN1CCN(C(=O)CCCc2ccccc2)CC1`, the inhibition is -7.13% (inactive). As for `COc1ccc(CC(=O)NCc2nnc(SCC(=O)Nc3nccs3)n2C)cc1`, the figure is -1.92% (inactive); as for `COc1ccccc1C(=O)NCCC(=O)NC(C)CCc1ccccc1` (configuration not stated), 2.26% (inactive); as for `CSc1ccc(S(=O)(=O)N2CCC(C(=O)NCCc3ccccc3)CC2)cc1`, 11% (inactive). Consider `COc1ccc(C2=CC(c3cccc(OC)c3)n3nnnc3N2)cc1` (configuration not stated), for which the inhibition was 16.1% (active). For the molecule `O=C1C(Sc2cccc(F)c2)=C[C@@]2(O)CC[C@@H](O)[C@]1(Sc1cccc(F)c1)[C@H]2O`, the inhibition was -1.25% (inactive).

`CCOC(=O)N1CCC(NC(=O)Cc2cn(C)c3ccccc23)CC1`: the inhibition was 15.9% (active). For `CC(C)Oc1ccc(/C=N/NC(=O)c2nnn(-c3nonc3N)c2CN(C)C2CCCCC2)cc1`, the inhibition is 1.38% (inactive). As to `CCc1ccc(NC(=O)C(=O)N/N=C(\C)CC(=O)NCCOC)cc1`, the inhibition is 28.6% (active). `Cc1ccc(N(C(=O)c2sc(C)nc2C)C(C(=O)NC(C)(C)C)c2ccncc2)cc1` (configuration not stated): the inhibition is 2.66% (inactive). As for `Cc1cc(OCC(=O)N(C)c2c(N)n(Cc3ccccc3)c(=O)[nH]c2=O)c(C(C)C)cc1Cl`, the inhibition is -1.64% (inactive). As for `CN(C)c1ccc(C2N(C)C(=O)c3ccccc3N2C)cc1` (configuration not stated), the figure is -1.4% (inactive); as for `CCCSc1ccc([C@H]2N[C@@](Cc3ccccc3)(C(=O)OC)[C@H]3C(=O)N(C)C(=O)[C@@H]23)cc1`, 22.2% (active); as for `O=C(C1CCN(S(=O)(=O)Cc2ccccc2)CC1)N1CCCc2ccccc21`, -0.35% (inactive). In the case of `O=S(=O)([N-]c1nc2ccccc2nc1-[n+]1ccc(Cc2ccccc2)cc1)c1ccc(Br)s1`, the inhibition was 51.7% (active). As for `CC(C)Oc1ccccc1C(=O)NC(CO)C(=O)O` (configuration not stated), the inhibition was -0.19% (inactive). As to `Cc1ccc(S(=O)(=O)N2CCC(C(=O)NCCC3=CCCCC3)CC2)cc1C`, the inhibition is 2.33% (inactive).

As to `CC(=O)Nc1ccc(NC(=S)NC(=O)c2ccc([N+](=O)[O-])c(C)c2)cc1`, the inhibition is -3.89% (inactive).

`CCN1CCN(C(=O)CN(C)S(=O)(=O)c2ccc3ccccc3c2)CC1`: the inhibition is -4.47% (inactive). As for `CC(C)(C)NC(=O)NC(=O)COC(=O)C1c2ccccc2Oc2ccccc21`, the inhibition was 7.11% (inactive). With `Cc1ccc2c(c1)nnc1nnc(SCC(=O)O)n12`, the inhibition is 62% (active). As for `Clc1ccc2c(c1)C1=C(C(c3ccncc3)O2)C(c2ccc(Br)cc2)n2ncnc2N1` (configuration not stated), the inhibition is 0.69% (inactive). As for `CCNC(=S)N1CCN(S(=O)(=O)c2ccc(Cl)s2)CC1`, the figure is 3.82% (inactive); as for `CCOCC(=O)NCc1ccc2c(c1)cc(C)n2C`, 13.8% (inactive). Consider `Cc1ccc(N=C2SCCCN2C(=O)c2cccc(N3C(=O)CCC3=O)c2)cc1Cl`, for which the inhibition is 1.67% (inactive). As for `COc1cccc2sc(N(CCCN(C)C)C(=O)CCS(=O)(=O)c3ccccc3)nc12`, the figure is 22.5% (active); as for `COc1ccc(CCNC(=O)Cn2c(=O)n(CC3CCCO3)c(=O)c3ccccc32)cc1OC` (configuration not stated), -3.69% (inactive); as for `O=C(CCCn1c(=O)c2sccc2n(CC(=O)NCC2CCCO2)c1=O)NCc1ccco1` (configuration not stated), -1.12% (inactive).

With `O=C(COC(=O)c1ccc2c(c1)OCCO2)NCc1ccccc1Cl`, the inhibition is 6.26% (inactive). Turning to `CC1=NN(C(=O)CCc2ccccc2O)C(O)(C(F)(F)F)C1` (configuration not stated), the inhibition is 18.2% (active). Turning to `COc1ccc(NC(=S)NCc2cccs2)c(OC)c1`, the inhibition is -8.04% (inactive). Regarding `COc1ccc(C(=O)NCc2nnc(SCCOc3ccccc3)n2C)cc1`, the inhibition is 19.3% (active). For the molecule `CC(C(=O)NC1CCCC1)N1CCN(S(=O)(=O)c2ccccc2Cl)CC1` (configuration not stated), the inhibition is 17.4% (active). On to `O=C(C1=C(O)C(=O)N(c2ncccn2)C1c1cccs1)c1ccco1` (configuration not stated), for which the inhibition is 44.3% (active). Turning to `COc1ccc(-c2cc3nc(NCCOc4ccccc4)ccn3n2)cc1`, the inhibition was 5.17% (inactive).

For `CCOCCN(C=O)c1cccc(OC)c1`, the inhibition is 32.6% (active). Regarding `COC(=O)[C@]12CCCCC=C1N(CCC1=CCCCC1)C(=O)[C@H](CC(=O)NCC1CCCCC1)C2`, the inhibition is -2.93% (inactive). As for `CC1(C)C(c2cccs2)=[N+]([O-])C2(CCCCC2=O)N1O` (configuration not stated), the figure is -3.06% (inactive); as for `CCCCCc1ccc(-c2ccc(C(=O)O)cc2)nc1`, -2.2% (inactive); as for `O=C1CCN(CCCc2ccccc2)CCN1CCO`, 1.45% (inactive). In the case of `CCNc1nc(N)nc(-c2cc(Cl)ccc2OC)n1`, the inhibition was -13.4% (inactive). As for `Cc1ccc(OCC(=O)Nc2cccc3c2CCCC3)cc1C`, the figure is -1.11% (inactive). Take `CCCCCCCCOC1OC(CO)C(O)C(O)C1NC(C)=O` (configuration not stated): the inhibition is 5.86% (inactive). For `COc1ccc(-c2onc3ccc(C(C)=O)cc23)cc1`, the inhibition was 97% (active). `Cn1c(C(=O)OC(C(=O)NC2CCCCC2)c2ccccn2)cc2sccc21` (configuration not stated): the inhibition was 2.24% (inactive). Regarding `COc1ccc(-c2nc(CS(=O)CC(=O)NCc3cccnc3)c(C)o2)cc1OC` (configuration not stated), the inhibition is -14.5% (inactive).

For the molecule `C/C(=N\NC(=O)c1ccc(C)cc1)C1C(=O)c2ccccc2C1=O`, the inhibition was 3.32% (inactive). With `COc1cccc(NC(=O)C2CCCN(c3ncnc4c3nc3n4CCCCC3)C2)c1` (configuration not stated), the inhibition is -9.74% (inactive). On to `O=C(NCCOc1cccnc1)c1ccc(OC2CCN(Cc3ccccn3)CC2)cc1`, for which the inhibition is 6.74% (inactive). For `O=C1c2ccccc2C(=O)c2c1cccc2N1CCN(CCO)CC1`, the inhibition is 17.6% (active).

In the case of `CCOc1ccc(CCN2C(=S)N([C@@H](CC(C)C)CN3CCC[C@@H]3CN3C(=S)NC[C@@H]3Cc3ccc(O)cc3)C[C@@H]2Cc2ccc(O)cc2)cc1`, the inhibition is 1.84% (inactive). In the case of `CCc1cc2c(=O)c(-c3nc4ccccc4n3C)c(CCCC(=O)O)oc2cc1OC(=O)C(C)(C)C`, the inhibition was -5.21% (inactive). As to `Cc1ccccc1Nc1nc(N)nc(CN2CCN(c3ccccn3)CC2)n1`, the inhibition is 16.7% (active). With `O=S(=O)(/N=C(/Nc1ccccc1)c1ccccc1)c1cccs1`, the inhibition is 5.92% (inactive). As for `NC(Cc1ccccc1)c1csc(Nc2cc(Oc3ccccc3)ncn2)n1` (configuration not stated), the inhibition is -2.31% (inactive).

As to `Cc1ccc(-c2nc(CS(=O)CC(=O)NC3CCCC3)c(C)o2)cc1` (configuration not stated), the inhibition is -12.5% (inactive).

`Cc1cc(Br)cn2c(Cc3cccc(F)c3)c(-c3cccc(Br)c3)nc12`: the inhibition was -1.91% (inactive). As to `O=C(C1=C(O)C(=O)N(Cc2ccccc2)C1c1cccnc1)c1ccco1` (configuration not stated), the inhibition was -4.41% (inactive).

As for `CCOCCc1nn2c(=O)cc(CSCC(=O)Nc3cccc(C)c3C)nc2s1`, the inhibition is 4.06% (inactive).

Turning to `O=C1C(C=NCC2CCCO2)=C(O)c2ccccc21` (configuration not stated), the inhibition was 3.5% (inactive). As for `COc1cc(Cl)c(C)cc1NC(=O)CSc1nnc(-c2ccco2)n1CC(C)C`, the figure is -5.33% (inactive). `Nc1ccc2nc3c(=O)[nH]c(=S)[nH]c3nc2c1`: the inhibition is 182% (active). Turning to `CC(=O)c1cccc(OCC(=O)OCC(=O)Nc2cc(S(=O)(=O)N3CCCCC3)ccc2C)c1`, the inhibition is 7.88% (inactive). Turning to `COCC(C)NC(=O)CSc1nc2nn(-c3ccccc3)c(=O)c-2c2n1CCCCC2` (configuration not stated), the inhibition is 8.05% (inactive).

Consider `COc1ccc(C(=O)NCC(c2ccco2)N2CCc3ccccc32)cc1OC` (configuration not stated), for which the inhibition is 4.85% (inactive).

With `N#Cc1c(N)nc2c3c(sc(=N)c2c1N)NC(=O)CC3c1ccccc1Cl` (configuration not stated), the inhibition is -13.5% (inactive). Consider `Cc1ccc(C(=O)OCC(=O)NCc2cc(C)c(O)c(C)c2)cc1S(=O)(=O)N1CCCCC1`, for which the inhibition is -7.17% (inactive). `CC(=O)N1CC(C)c2scc(C)[n+]2-c2ccccc21` (configuration not stated): the inhibition is 20.3% (inactive). `COc1ccc(S(=O)(=O)N2CCOCC2)cc1NC(=O)CSc1cc(C)ccc1C`: the inhibition was -9.45% (inactive). Take `COC(=O)CSc1ccc2nnc(CCNS(=O)(=O)c3ccc(C)cc3)n2n1`: the inhibition is -1.61% (inactive).

Turning to `Cc1cccc(C)c1N1CCN(S(=O)(=O)N2CCCCC2)CC1`, the inhibition is 2.21% (inactive).

As to `O=C(OCCOc1ccccc1Cl)c1cc(S(=O)(=O)N2CCCCC2)ccc1N1CCOCC1`, the inhibition was -5.06% (inactive). Consider `O=C(Nc1ccn(Cc2ccccc2)n1)c1n[nH]c([N+](=O)[O-])c1Cl`, for which the inhibition was 1.99% (inactive). As to `O=C(COC(=O)c1cccc(Br)c1)Nc1cccc2c1C(=O)c1ccccc1C2=O`, the inhibition is -3.73% (inactive).

One may read the inhibition as the relative decrease from the control value, in per cent.
